Results filed as inconclusive are left out. A call without a number means that no potency is given here. The source made the active and inactive calls. The call rests on the fitted dose curve; in most records, active means well fitted curve in the direction sought with a large enough effect; inconclusive means small, poorly fitted or top-dose-only effect, or another doubt; inactive means no such curve, though single readings can be large; an effect the other way counts as inactive or inconclusive.
How the values were obtained:
[1] = qHTS assay for measurement of the activity of small molecule inhibitors on Zika virus induced Caspase-3 activity in human iPSC derived neural progenitor cells (hNPCs) (AID 1224857); further: nearly all actives have a fitted effect of over 65% in size
How it was run: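 In medium with heparin 2 ug/ml and cyclopamine 2 uM, hNPCs (350 cells/well) received compound for one hour and then Zika virus at 2 FFU/cell; caspase activity was measured by Caspase-Glo 3/7 luminescence 6 h post-infection.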

[2] = qHTS assay for measurement of the activity of small molecule inhibitors on Zika virus induced Caspase-3 activity in human astrocytoma cells (AID 1224859)
How it was run: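 A cell-based luminescent caspase-3/7 assay used SNB-19 cells infected with ZIKV (2 FFU/cell) for 6 h following 1 h compound pretreatment.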

[3] = P-glycoprotein substrates identified in KB-8-5-11 adenocarcinoma cell line, qHTS therapeutic library screen (AID 1346987); further: nearly all actives have a fitted effect of over 65% in size
How it was run: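 Steps: plate 500 KB-8-5-11 cells/well in DMEM + 10% FCS (colchicine removed); pin compounds in dose-response; incubate 72 h, 37 degree C, 5% CO2; add CellTiter-Glo, 5 min; read luminescence.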

[4] = NS1 protein of Zika virus - qHTS assay to identify small molecule inhibitors in human HEK 293 cells (AID 1347053); further: series mostly up to about 46 µM; nearly all actives have a fitted effect of over 55% in size
How it was run: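 HEK 293 cells pretreated with compound for 1 h, then infected with ZIKV MR766 (MOI 0.5) for 24 h at 37 C. NS1 detected by TR-FRET with two anti-NS1 antibodies; normalized to uninfected (0%) and infected (100%) wells.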

[5] = qHTS of pediatric cancer cell lines to identify multiple opportunities for drug repurposing: Primary screen for TC32 cells (AID 1347089); further: nearly all actives have a fitted effect of over 60% in size
How it was run: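 Luminescent ATP read-out (CellTiter-Glo) of metabolically active TC32 cells after 48 h exposure. Concentration-response curves came from 11-point (MIPE, 0.78 nM–46 µM) or 8-point (NPC, 0.59 nM–46 µM) primary titrations; follow-up used 11 points.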

[6] = qHTS of pediatric cancer cell lines to identify multiple opportunities for drug repurposing: Primary screen for SJ-GBM2 cells (AID 1347091)
How it was run: (§1)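 Eight- or eleven-point concentration series, 48 h treatment at 37 degrees C in growth media; readout CellTiter-Glo luminescence. Potency and efficacy were taken from the concentration-response curves.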

[7] = qHTS of pediatric cancer cell lines to identify multiple opportunities for drug repurposing: Primary screen for A673 cells (AID 1347092); further: nearly all actives have a fitted effect of over 45% in size
How it was run: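 Cell viability of A673 measured by CellTiter-Glo ATP luminescence after 48 hours compound exposure. Dilution series spanned 0.78 nM to 46 µM (MIPE, 11-point) or 0.59 nM to 46 µM (NPC, 8-point); bortezomib 2.3 uM positive control.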

[8] = qHTS of pediatric cancer cell lines to identify multiple opportunities for drug repurposing: Primary screen for SK-N-MC cells (AID 1347093); further: potency means the concentration at half of the fitted maximal effect
How it was run: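 Metabolically active cells were quantified by ATP-dependent luminescence (CellTiter-Glo, 15 min at room temperature) following 48 h treatment. Cells had been plated at 500-1,000 per well and settled for 5 h beforehand.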

[9] = qHTS of pediatric cancer cell lines to identify multiple opportunities for drug repurposing: Primary screen for NB-EBc1 cells (AID 1347095)
How it was run: (§2)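 Cells plated at 500-1,000/well in growth medium, compounds added after 5 h. MIPE tested at 11 points (from 0.78 nM), NPC at 8 points (from 0.59 nM). CellTiter-Glo luminescence after 48 h; concentration-response curves from primary screen.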

[10] = qHTS of pediatric cancer cell lines to identify multiple opportunities for drug repurposing: Primary screen for U-2 OS cells (AID 1347096); further: nearly all actives have a fitted effect of over 50% in size
How it was run: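 Cells (500-1,000/well) in growth media were settled 5 h at 37 degrees C, then given compounds for 48 h. Viability was read as CellTiter-Glo luminescence. Primary runs used MIPE at 11 points (0.78 nM-46 µM) and NPC at 8 points (0.59 nM-46 µM); follow-ups used 11 points.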

[11] = qHTS of pediatric cancer cell lines to identify multiple opportunities for drug repurposing: Primary screen for DAOY cells (AID 1347090); further: series mostly up to about 46 µM; nearly all actives have a fitted effect of over 55% in size
How it was run: as §1

[12] = qHTS of pediatric cancer cell lines to identify multiple opportunities for drug repurposing: Primary screen for BT-37 cells (AID 1347094); further: series mostly up to about 57 µM
How it was run: as §2

Structure (SMILES) | Potency [1] | outcome [2] | Potency [3] | Potency [4] | Potency [5] | Potency [6] | Potency [7] | Potency [8] | Potency [9] | Potency [10] | Potency [11] | Potency [12]
CCCCCC1Nc2cc(C(F)(F)F)c(S(N)(=O)=O)cc2S(=O)(=O)N1 (stereo not given) | inactive | inactive | inactive | inactive | inactive | inactive | inactive | inactive | inactive | inactive | – | –
COc1cc(C=O)ccc1O | inactive | inactive | inactive | inactive | inactive | inactive | – | inactive | – | inactive | inactive | inactive
CCCCC/C=C\C/C=C\CCCCCCCC(=O)NC(C)c1ccccc1 (stereo not given) | inactive | inactive | inactive | inactive | inactive | inactive | – | 18.8 µM (active) | inactive | inactive | inactive | –
CN(C(=O)C(Cl)Cl)c1ccc(OC(=O)c2ccco2)cc1 | inactive | inactive | inactive | inactive | inactive | inactive | – | inactive | – | inactive | inactive | inactive
Cc1ccccc1C(=O)N1CC/C(=N\OS(=O)(=O)O)c2ccc(Cl)cc21 | inactive | inactive | inactive | inactive | inactive | inactive | inactive | – | inactive | inactive | inactive | inactive
CC(=O)[C@H]1CC[C@H]2[C@@H]3C=CC4=CC(=O)CC[C@@]4(C)[C@@H]3CC[C@]12C | inactive | inactive | inactive | inactive | inactive | inactive | inactive | – | inactive | inactive | inactive | inactive
CO[C@@H]1[C@@H](O[C@@H]2O[C@H](C)[C@@H](O[C@H]3C[C@@](C)(O)[C@@H](O)[C@H](C)O3)[C@H](N(C)C)[C@H]2O)[C@@H](CC=O)C[C@@H](C)[C@@H](O[C@@H]2CC[C@H](N(C)C)[C@@H](C)O2)/C=C/C=C/C[C@@H](C)OC(=O)C[C@H]1OC(C)=O | inactive | inactive | inactive | inactive | inactive | inactive | – | inactive | inactive | inactive | inactive | inactive
O=C(Nc1ccc(S(=O)(=O)N2CCOCC2)cc1)c1cc(Cl)ccc1NS(=O)(=O)c1ccc(Cl)s1 | inactive | inactive | inactive | inactive | inactive | – | inactive | 18.8 µM (active) | – | inactive | inactive | inactive
N[C@@H](Cc1cc(I)c(O)c(I)c1)C(=O)O | inactive | inactive | inactive | inactive | inactive | inactive | inactive | – | inactive | inactive | inactive | inactive
CC(=O)OCC(=O)[C@@]1(O)CCC2C3CCC4=CC(=O)CC[C@]4(C)C3[C@@H](O)C[C@@]21C (stereo not given in full) | inactive | inactive | inactive | inactive | inactive | – | inactive | inactive | – | inactive | inactive | inactive
c1ccc2occc2c1 | inactive | inactive | inactive | inactive | inactive | inactive | inactive | – | inactive | inactive | inactive | inactive
CC(C)OC(=O)c1cc2c(OCC(O)CNC(C)(C)C)cccc2[nH]1 (stereo not given) | inactive | inactive | inactive | inactive | inactive | – | – | inactive | inactive | inactive | inactive | inactive
Cc1nc([N+](=O)[O-])cn1-c1ccc([N+](=O)[O-])cc1 | inactive | inactive | inactive | inactive | inactive | inactive | – | inactive | inactive | inactive | inactive | inactive
CC(C)C(C)(C)C(C)(C)C(C)(C)S | inactive | inactive | inactive | inactive | inactive | inactive | inactive | – | – | inactive | inactive | –
O=C(CO)[C@@H](O)[C@H](O)[C@@H](O)CO | inactive | inactive | inactive | inactive | inactive | inactive | – | inactive | inactive | inactive | inactive | –
CC[N+](CC)(CC)CCOC(=O)C(C1CCCC1)C1CCCC1 | inactive | inactive | inactive | inactive | inactive | inactive | – | – | inactive | inactive | inactive | inactive
CCc1cc(S(=O)(=O)O)c2cc(C(C)C)cccc1-2 | inactive | inactive | inactive | inactive | inactive | inactive | inactive | inactive | inactive | – | – | inactive
CCOC(=O)Cn1cccc1-c1nc(-c2ccc(OC)cc2)c(-c2ccc(OC)cc2)s1 | inactive | inactive | inactive | inactive | inactive | inactive | inactive | inactive | – | inactive | – | inactive
OCc1c[nH]c2ccccc12 | inactive | inactive | inactive | inactive | inactive | – | – | 21.7 µM (active) | – | – | inactive | inactive
O=C(O)[C@H](O)[C@@H](O)[C@H](O[C@@H]1O[C@H](CO)[C@H](O)[C@H](O)[C@H]1O)[C@H](O)CO | inactive | inactive | inactive | inactive | inactive | inactive | inactive | inactive | inactive | inactive | – | –
O=C(NO)c1ccccc1 | inactive | inactive | inactive | inactive | inactive | – | – | – | – | inactive | inactive | –
